Source: PubChem
5-HT1A blocker: antagonists of human 5-HT1a serotonin receptor. CHO 5-HT1a Ga15 NFAT-bla reporter, antagonist mode. inhibition, % at 10 µM. P08908. AID 612. 62,000 compounds, 0.68% hits;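 active = inhibition above the mean of all tested compounds plus 3 SD, cut at about 43% in these data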;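 also: receptor stimulated by 5-CT agonist at 100 nM near EC80; beta-lactamase reporter measured by ratiometric fluorescence of a cleavable substrate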
Target sequence (P08908 whole entry, looked up): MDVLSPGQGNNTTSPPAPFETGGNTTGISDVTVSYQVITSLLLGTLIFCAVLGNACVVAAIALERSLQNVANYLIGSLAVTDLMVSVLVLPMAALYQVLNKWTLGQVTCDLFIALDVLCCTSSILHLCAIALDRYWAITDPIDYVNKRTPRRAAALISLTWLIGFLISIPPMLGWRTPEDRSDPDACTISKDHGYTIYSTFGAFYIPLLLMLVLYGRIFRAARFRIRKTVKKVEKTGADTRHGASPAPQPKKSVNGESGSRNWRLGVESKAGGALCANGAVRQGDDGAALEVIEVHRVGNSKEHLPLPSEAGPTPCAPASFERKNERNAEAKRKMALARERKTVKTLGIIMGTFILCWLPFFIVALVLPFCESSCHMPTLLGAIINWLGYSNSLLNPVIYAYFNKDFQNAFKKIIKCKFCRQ
HTR1E agonist: agonists of human 5-HT1E serotonin receptor. P28566. CHO 5-HT1E Ga15 NFAT-bla reporter, FRET; 0% DMSO wells, 100% control agonist wells. activation, % at 6 µM. 65,000 compounds, 0.69% hits;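 active = activation above a set limit, the screen-wide mean activation plus 3 SD, cut at about 8.5% in these data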
5HT1E antag: antagonists of human 5-HT1E serotonin receptor | CHO 5-HT1E Ga15 NFAT-bla reporter, FRET, antagonist | inhibition, % at 6 µM | 65,000 compounds, 0.99% hits | AID 571;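 active = inhibition above a set limit, the mean inhibition across every tested compound plus 3 SD, cut at about 29% in these data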;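 also: signal is the 460 over 535 nm emission ratio of beta-lactamase substrate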
Her2 expr inh: Her2 kinase expression inhibition. P04626. SKBR-3 HER2 protein level, AlphaScreen, 18-24 h; active compounds read low. HER2 level % of control, % at 10 µM. 65,000 compounds, 0.69% hits. AID 645;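 active = HER2 level under 5% of the carrier-only control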;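 also: lower value means stronger loss of Her2 protein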
HTR1A agonist: 5-HT1a (human) receptor agonism. activation, % at 10 µM. P08908. AID 567. 65,000 compounds, 0.56% hits. CHO 5-HT1a Ga15 NFAT-bla reporter, FRET ratio; 0% basal, 100% maximal reference agonist;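 active = activation above the screen-wide mean activation plus 3 SD, cut at about 19% in these data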
Each line names hits and unclear results; the compound was inactive in the other large screens. An excerpt weighted towards active compounds, which were near 3% of everything screened.

COc1cc2nc(CN3CC=C(c4ccccc4)CC3)[nH]c(=O)c2cc1OC	5-HT1A blocker 44
CC(C)CC1C(C#N)=C(N)Oc2c1c(=O)oc1ccccc21 (stereo not drawn)	none
CN1CCN(c2ccc(C(N)=O)cc2N)CC1	Her2 expr inh -20
CN(C)CC#CCOCCOCCC#N	none
O=C1NC(=O)C2(Cc3c(nc4ccccn4c3=O)N3CCCCCC32)C(=O)N1Cc1ccccc1 (stereo not drawn)	none
CN1CCN(C(=O)COc2ccc3ccccc3c2Br)CC1	none
O=C(CCCN1CCC2(CC1)C(=O)NCN2c1ccccc1)c1ccc(F)cc1	HTR1E agonist 16 (no result: 5-HT1A blocker)
Cn1c(O)c(C(=NCCN2CCCCC2)c2ccccc2Cl)c(=O)n(C)c1=O	5-HT1A blocker 43
COCCOC(=O)C1=C(N)Oc2c(c(=O)oc3ccccc23)[C@@]12C(=O)Nc1ccccc12	none (no result: 5-HT1A blocker)
CCC1(CC)C(=O)NC(=NCCc2c[nH]c3ccccc23)NC1=O	none
Cc1[nH]c2ccccc2c1C1=CCNCC1	HTR1E agonist 91
COc1ccc(CC2C(=O)N(C)C(=O)N(C)C2=O)c(OC)c1	HTR1A agonist 22
COc1ccc(CC2C(=O)NC(=O)NC2=O)c(OC)c1	none
COc1ccccc1N1CCN(Cc2ccccc2Cl)CC1	none
CC(C)C12CN3CCN(CC(C3)C1O)C2 (stereo not drawn)	none
O=C(C1CCN(S(=O)(=O)N2CCOCC2)CC1)N1CCC2(CC1)OCCO2	none
O=C(CNS(=O)(=O)c1ccc(Br)s1)N1CCC2(CC1)OCCO2	none
CCn1nc(-c2cccs2)nc2c(=O)n(C)c(=O)nc1-2	5-HT1A blocker 82, 5HT1E antag 96, Her2 expr inh -0.1
CC(C)OC(=O)C1C(=O)NC2(C)CC1c1ccccc1O2 (stereo not drawn)	none
CCCCc1nc(N2CCNCC2)c(C#N)c2c1CSC(C)(C)C2	HTR1E agonist 10 (no result: 5-HT1A blocker)
CCCCC12CNCC(C)(CNC1)C2=O	HTR1A agonist 86
COc1ccccc1N1CCN(Cc2cccc(OC)c2O)CC1	HTR1E agonist 13
Cc1[nH]c2c(Cl)cccc2c1CCN	HTR1E agonist 71
O=C(O)c1nonc1-c1nonc1C(=O)O	none
O=C(c1ccc2nc3ccc(Cl)cc3c(=O)n2c1)N1CCC2(CC1)OCCO2	none
COCCCn1c(N)c(C(=O)NCCC(C)C)c2nc3ccccc3nc21	HTR1E agonist 12, HTR1A agonist 34
CNP(=S)(NC)OCCOc1ccc(OC)cc1	none
COc1ccc(C2C(C(=O)N3CCC4(CC3)OCCO4)CC(=O)N2c2ccc(OC)cc2)cc1 (stereo not drawn)	none
CC(C)(C)c1ccc(O)c(CN2CCN(c3ccccc3)CC2)c1	5-HT1A blocker 64
COc1cc2c(cc1OC)-c1c(OC)c(OC)cc3c1C(C2)N(C)CC3 (stereo not drawn)	HTR1E agonist 25
CC(=O)c1cccc(NC2=NCC(C)S2)c1 (stereo not drawn)	none
O=c1c2ccccc2nc(N2CCCC2)n1-c1ccc(Cl)cc1	none
CC(C)[C@H]1C(=O)N2CCC[C@H]2[C@]2(O)O[C@](NC(=O)[C@@H]3C=C4c5cccc6[nH]cc(c56)C[C@H]4N(C)C3)(C(C)C)C(=O)N12	HTR1A agonist 102 (no result: 5-HT1A blocker)
CN1CCN(CC(=O)Nc2ccc(Cl)cc2C(=O)c2ccccc2)CC1	HTR1E agonist 10
Cc1nn(C)c(C)c1P(=S)(c1c(C)nn(C)c1C)N(C)C	none
COc1ccccc1N1CCN(Cc2ccccc2F)CC1	HTR1E agonist 18
CCn1c(O)c(C(=O)CC2NCCc3ccccc32)c(=O)n(CC)c1=S (stereo not drawn)	Her2 expr inh -17 (no result: 5-HT1A blocker)
O=C(c1ccc2c(=O)n(Cc3ccc4c(c3)OCO4)c(=S)[nH]c2c1)N1CCC2(CC1)OCCO2	none
CN(C)P(=O)(C(Cl)=C(N1CCCCC1)N1CCCCC1)N(C)C	5-HT1A blocker 43
CC(C(=O)c1c[nH]c2ccccc12)N1CCc2ccccc2C1 (stereo not drawn)	none
CN1CC=C(c2c[nH]c3ccccc23)CC1	HTR1E agonist 106
CCCCc1ccc2[nH]cc(CCN)c2c1	HTR1E agonist 106, HTR1A agonist 69
CC12CNCC(C)(CNC1)C2O (stereo not drawn)	none
CN(C)P1(N(C)C)=Nc2c(c(N)nn2C)C(c2ccccc2)=N1	none
CC(C)[C@@]1(NC(=O)[C@@H]2C=C3c4cccc5[nH]cc(c45)C[C@H]3N(C)C2)O[C@@]2(O)[C@@H]3CCCN3C(=O)[C@H](Cc3ccccc3)N2C1=O	HTR1E agonist 9.1, HTR1A agonist 113 (no result: 5-HT1A blocker)
CCOC(=O)C1=C(N)Oc2cc(C)oc(=O)c2C12C(=O)N1c3c(cc(OC)cc32)C(C)=CC1(C)C (stereo not drawn)	none
COc1cccc(N2CCN(Cc3cccc(Cl)c3)CC2)c1	5HT1E antag 34
CCCCOCCCn1c(N)c(C(=O)OCCOC)c2nc3ccccc3nc21	none (no result: 5-HT1A blocker)
CCCCCCn1c(N)c(C(=O)NCCN2CCOCC2)c2nc3ccccc3nc21	Her2 expr inh -5.8
COc1cccc(OC)c1C1=NCC(=O)Nc2c1oc1ccc(Br)cc21	5-HT1A blocker 71, 5HT1E antag 80
CC(C)[C@@]1(NC(=O)[C@@H]2C[C@@H]3c4cccc5[nH]cc(c45)C[C@H]3N(C)C2)O[C@@]2(O)[C@@H]3CCCN3C(=O)[C@H](Cc3ccccc3)N2C1=O	HTR1A agonist 96 (no result: 5-HT1A blocker)
O=C(CN1CCN(CCO)CC1)Nc1ccc(Cl)cc1C(=O)c1ccccc1	none (no result: 5-HT1A blocker)
